Reference: PubChem BioAssay (NCATS)
Results filed as inconclusive are left out. The source made the active and inactive calls. Unless noted, calls follow the shape of the dose curve; as a rule, active = well fitted curve in either direction with a large enough effect (not every such curve was filed as active); inconclusive = small, poorly fitted or top-dose-only effect, or another doubt; inactive = flat fitted curve, though single readings scatter.

Key:
[1] = AP1 Signaling Pathway (AID 357); conditions: ME-180 AP-1-bla reporter, EGF-induced, beta-lactamase ratio, 5 h; at 17.2 µM (top of the series) unless noted;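 also: ME-180 reporter cells stimulated with EGF at its EC50 level; % is scaled to controls: 0 for no effect and ±100 for the full control effect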
Summary of the method: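 Read-out was the 460nm/530nm emission ratio (excitation 405nm) after CCF4 loading for 2.5 hours at room temperature. Cells carried an AP-1-driven beta-lactamase reporter, were stimulated with EC50 EGF plus compound for 5 hours, and AC50 values came from titrations.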

[2] = NFAT Signaling Pathway (AID 444); conditions: Jurkat NFAT-bla M1, carbachol, beta-lactamase ratio, 5 h; at 17.2 µM (top of the series) unless noted;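 also: carbachol stimulus at about its EC50 of 1 µM final; % is scaled to controls: 0 for no effect and ±100 for the full control effect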
Summary of the method: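 Read-out: CCF4 FRET ratio (460 nm/530 nm) after 1 h RT dye loading, used for %activity and AC50 from titration series. Cells: Jurkat NFAT-β-lactamase/M1 line, treated with compound plus 1 uM carbachol for 5 h, 37 °C.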

[3] = Stat Signaling Pathway (AID 446);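 also: ME-180 cervical cancer cells given 40 pM IL-6 alongside compound; SIE-controlled beta-lactamase reporter measured as 460/530 nm FRET emission ratio; % is scaled to controls: 0 for no effect and ±100 for the full control effect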
Summary of the method: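 Reporter line: ME-180 cervical carcinoma, SIE-beta-lactamase. Treatment: compound with 40 pM IL-6, 5 hrs, 37 C, in low-serum OPTI-MEM with 10 mM HEPES pH 7.3. Detection: 460/530 nm fluorescence.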

[4] = target: Glucocorticoid receptor (Homo sapiens) (UniProt P04150); test: GR-GFP Redistribution (AID 450;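 active = compounds whose dose series gives a full or clear partial fitted curve of increased nuclear translocation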; also: potency is read from the fitted curve at half-maximal effect); conditions: U2OS GR-GFP nuclear translocation, laser cytometry, 2 h
Glucocorticoid receptor (Homo sapiens), sequence (P04150 whole entry, looked up): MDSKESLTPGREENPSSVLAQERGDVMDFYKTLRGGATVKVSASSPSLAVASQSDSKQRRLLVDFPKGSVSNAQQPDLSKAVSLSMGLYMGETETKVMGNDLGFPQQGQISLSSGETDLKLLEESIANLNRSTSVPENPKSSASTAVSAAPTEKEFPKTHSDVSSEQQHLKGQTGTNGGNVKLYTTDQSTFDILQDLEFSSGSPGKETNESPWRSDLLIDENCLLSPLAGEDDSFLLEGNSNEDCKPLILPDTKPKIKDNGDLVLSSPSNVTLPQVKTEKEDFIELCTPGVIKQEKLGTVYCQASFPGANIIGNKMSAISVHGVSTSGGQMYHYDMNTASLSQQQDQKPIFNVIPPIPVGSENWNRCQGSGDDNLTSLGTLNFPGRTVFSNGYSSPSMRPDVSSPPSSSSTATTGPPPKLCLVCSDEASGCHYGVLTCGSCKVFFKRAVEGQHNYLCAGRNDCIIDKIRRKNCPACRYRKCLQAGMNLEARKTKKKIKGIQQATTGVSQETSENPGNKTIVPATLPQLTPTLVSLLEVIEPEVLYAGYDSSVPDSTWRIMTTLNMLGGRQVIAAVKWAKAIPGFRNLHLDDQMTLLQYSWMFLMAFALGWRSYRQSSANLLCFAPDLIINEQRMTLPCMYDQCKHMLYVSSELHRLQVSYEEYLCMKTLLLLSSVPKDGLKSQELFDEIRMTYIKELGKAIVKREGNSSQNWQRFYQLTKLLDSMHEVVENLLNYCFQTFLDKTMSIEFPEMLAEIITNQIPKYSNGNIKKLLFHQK

O=c1[nH]c(O)c(C=NC2CCN(Cc3ccccc3)CC2)c(=O)[nH]1
inactive: activity change, negative = inhibition [1] 5.09% | activity change, negative = inhibition [2] -19.6% | outcome [3] | Potency [4] > 20.6 µM

O=c1c(C=NCCN2CCNCC2)c(O)n(C2CCCCC2)c(=O)n1C1CCCCC1
inactive: activity change, negative = inhibition [1] 4.2% | activity change, negative = inhibition [2] 18.3% | outcome [3] | Potency [4] > 20.6 µM

COc1ccccc1-n1c(O)c(C=NCCCn2ccnc2)c(=O)[nH]c1=O
inactive: activity change, negative = inhibition [1] 6.21% | activity change, negative = inhibition [2] 10.5% | outcome [3] | Potency [4] > 20.6 µM

CC(=O)OC1(c2ccc(C)cc2)CN2CCC1c1ccccc12 (centres undefined)
inactive: activity change, negative = inhibition [1] 7.68% | activity change, negative = inhibition [2] -10.3% | outcome [3] | Potency [4] > 20.6 µM

COc1ccc(Cn2c(O)c(C=NCCCn3ccnc3)c(=O)[nH]c2=O)cc1
inactive: activity change, negative = inhibition [1] -15.8% | activity change, negative = inhibition [2] -15.1% | outcome [3] | Potency [4] > 20.6 µM

CC1=NOC2(C)Nc3ncnn3C(c3ccccc3)C12 (centres undefined)
inactive: activity change, negative = inhibition [1] 20.5% | activity change, negative = inhibition [2] -2.94% | outcome [3] | Potency [4] > 20.6 µM

CC(=O)OC1N=C(c2ccccc2)c2ccccc2NC1=O (centres undefined)
inactive: activity change, negative = inhibition [1] -8.32% | activity change, negative = inhibition [2] 11.5% | outcome [3] | Potency [4] > 20.6 µM

CCOC(=O)[C@]1(C#N)[C@@H]2C=CC(C(C)=O)=CN2[C@@H](C(N)=O)[C@@H]1c1ccsc1
inactive: activity change, negative = inhibition [1] -0.365% | activity change, negative = inhibition [2] -15.2% | outcome [3] | Potency [4] > 20.6 µM

CCN(CC)CCCC(C)N=C(c1ccccc1)c1c(O)n(C)c(=O)n(C)c1=O (centres undefined)
inactive: activity change, negative = inhibition [1] -17.7% | activity change, negative = inhibition [2] -29.5% | outcome [3] | Potency [4] > 20.6 µM

O=c1[nH]c(=O)n(Cc2ccco2)c(O)c1C=NCc1ccc2c(c1)OCO2
inactive: activity change, negative = inhibition [1] -17.4% | activity change, negative = inhibition [2] 2.74% | outcome [3] | Potency [4] > 20.6 µM

C[C@H]1CCCC(=O)CCCCCc2cc(O)cc(O)c2C(=O)O1
inactive: activity change, negative = inhibition [1] -29.6% | activity change, negative = inhibition [2] 22.4% | outcome [3] | Potency [4] > 20.6 µM

CC(=O)OC1(Cc2ccccc2)CN2CCC1c1ccccc12 (centres undefined)
inactive: activity change, negative = inhibition [1] -0.0283% | activity change, negative = inhibition [2] -23.5% | outcome [3] | Potency [4] > 46 µM

CN1CCc2c(c(N3CCCCC3)nc3n[nH]c(N)c23)C1
inactive: activity change, negative = inhibition [1] -3.37% | activity change, negative = inhibition [2] -4.59% | outcome [3] | Potency [4] > 20.6 µM

COc1ccc(C(=O)CC2C(=O)N(C)C(=O)N(C)C2=O)cc1
inactive: activity change, negative = inhibition [1] 8.4% | activity change, negative = inhibition [2] -29.5% | outcome [3] | Potency [4] > 20.6 µM

COC(=O)C(c1ccccc1)N1CCCCCC1 (centres undefined)
inactive: activity change, negative = inhibition [1] 17.9% | activity change, negative = inhibition [2] -19.7% | outcome [3] | Potency [4] > 20.6 µM

OC(c1ccc(F)cc1)C(c1ccccc1)N1CCOCC1 (centres undefined)
inactive: activity change, negative = inhibition [1] -21.7% | activity change, negative = inhibition [2] -1.44% | outcome [3] | Potency [4] > 20.6 µM

CCCCSP1(=S)NCCCO1 (centres undefined)
inactive: activity change, negative = inhibition [1] 2.22% | activity change, negative = inhibition [2] 1.86% | outcome [3] | Potency [4] > 20.6 µM

CCCN(CC#CCO)CCC
inactive: activity change, negative = inhibition [1] -3.1% | activity change, negative = inhibition [2] 3.75% | outcome [3] | Potency [4] > 20.6 µM

CC1(c2ccccc2)NCCN2C(=O)CSC21 (centres undefined)
inactive: activity change, negative = inhibition [1] 2.95% | activity change, negative = inhibition [2] -7.83% | outcome [3] | Potency [4] > 20.6 µM

Nc1ncc(P(=S)(N2CCOCC2)N2CCOCC2)s1
inactive: activity change, negative = inhibition [1] 10.9% | activity change, negative = inhibition [2] 4.78% | outcome [3] | Potency [4] > 20.6 µM

CCCc1nc2ccccc2c(=O)n1-c1ccccc1OC
inactive: activity change, negative = inhibition [1] -13.4% | activity change, negative = inhibition [2] 1.18% | outcome [3] | Potency [4] > 20.6 µM

COc1ccc2c(c1OC)C(=O)OC2c1c(O)n(C2CCCCC2)c(=O)[nH]c1=O (centres undefined)
inactive: activity change, negative = inhibition [1] -13.3% | activity change, negative = inhibition [2] -3.36% | outcome [3] | Potency [4] > 20.6 µM

CCCCNC(=O)Nc1ccc(C(O)(C(=O)OC)C(F)(F)F)cc1 (centres undefined)
inactive: activity change, negative = inhibition [1] -12.1% | activity change, negative = inhibition [2] 26.8% | outcome [3] | Potency [4] > 20.6 µM

O=C(c1ccco1)C12CN3CN(CN(C3)C1)C2
inactive: activity change, negative = inhibition [1] 4.87% | activity change, negative = inhibition [2] -11.2% | outcome [3] | Potency [4] > 20.6 µM

CCCCCCn1c(O)c(C(C)=NC)c(=O)[nH]c1=O
inactive: activity change, negative = inhibition [1] -9.96% | activity change, negative = inhibition [2] 21.1% | outcome [3] | Potency [4] > 20.6 µM

COc1ccc(C2SCC(=O)Nc3c2c(=O)[nH]n3C2CCCCC2)cc1 (centres undefined)
inactive: activity change, negative = inhibition [1] -14.7% | activity change, negative = inhibition [2] 0.11% | outcome [3] | Potency [4] > 20.6 µM

O=c1[nH]c2ccccc2c(=O)n1-c1cccc(Cl)c1
inactive: activity change, negative = inhibition [1] 24.2% | activity change, negative = inhibition [2] -3.58% | outcome [3] | Potency [4] > 20.6 µM

O=C1NC(=O)C(C/C=C/c2ccccc2)C(=O)N1
inactive: activity change, negative = inhibition [1] 9.27% | activity change, negative = inhibition [2] -11.1% | outcome [3] | Potency [4] > 20.6 µM

Cc1ccc(-n2c(O)c(C=NCCN3CCOCC3)c(=O)[nH]c2=O)cc1
inactive: activity change, negative = inhibition [1] 6.04% | activity change, negative = inhibition [2] 13.7% | outcome [3] | Potency [4] > 20.6 µM

COCCOC(=O)c1c(N)n(Cc2ccco2)c2nc3ccccc3nc12
inactive: activity change, negative = inhibition [1] -12.5% | activity change, negative = inhibition [2] 16.1% | outcome [3] | Potency [4] > 20.6 µM

CCOCCN1CCC(OC(C)=O)C(C)C1 (centres undefined)
inactive: activity change, negative = inhibition [1] -2.51% | activity change, negative = inhibition [2] -5.87% | outcome [3] | Potency [4] > 20.6 µM
